Results: the supplement of paper PMC11732987, “Enantioselective OTUD7B fragment discovery through chemoproteomics screening and high-throughput optimisation” (Communications Chemistry, 2025)

Key:
Assay in all cases: log2 ratio of Biotin-Ahx-Ub-VS probe labelling (fragment/DMSO); higher = less target engagement (more negative = stronger competition), active = hit call of the paper (q ≤ 0.05, log2 ratio ≤ -1)
Details in all cases: compound concentration: 200 uM; treatment time: 3 h
USP34 = USP34 (UniProt Q70CQ2)
Procedure, shortened: (§1)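 The table lists average log2 ratios of fragment over vehicle, from an unpaired t-test on global-median-normalised Spectronaut label-free quantities. Proteins with ≥2 unique peptides were used. Samples were HEK293T lysate (495 µg) treated in triplicate with fragment at 200 µM or vehicle for 3 h, then with Biotin-Ahx-Ub-VS (0.5 µM final) for 1 h, with labelled DUBs NeutrAvidin-enriched and run by diaPASEF LC-MS/MS.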

USP36 = molecular target: T1, USP36 (UniProt Q9P275)
T1 sequence (whole entry): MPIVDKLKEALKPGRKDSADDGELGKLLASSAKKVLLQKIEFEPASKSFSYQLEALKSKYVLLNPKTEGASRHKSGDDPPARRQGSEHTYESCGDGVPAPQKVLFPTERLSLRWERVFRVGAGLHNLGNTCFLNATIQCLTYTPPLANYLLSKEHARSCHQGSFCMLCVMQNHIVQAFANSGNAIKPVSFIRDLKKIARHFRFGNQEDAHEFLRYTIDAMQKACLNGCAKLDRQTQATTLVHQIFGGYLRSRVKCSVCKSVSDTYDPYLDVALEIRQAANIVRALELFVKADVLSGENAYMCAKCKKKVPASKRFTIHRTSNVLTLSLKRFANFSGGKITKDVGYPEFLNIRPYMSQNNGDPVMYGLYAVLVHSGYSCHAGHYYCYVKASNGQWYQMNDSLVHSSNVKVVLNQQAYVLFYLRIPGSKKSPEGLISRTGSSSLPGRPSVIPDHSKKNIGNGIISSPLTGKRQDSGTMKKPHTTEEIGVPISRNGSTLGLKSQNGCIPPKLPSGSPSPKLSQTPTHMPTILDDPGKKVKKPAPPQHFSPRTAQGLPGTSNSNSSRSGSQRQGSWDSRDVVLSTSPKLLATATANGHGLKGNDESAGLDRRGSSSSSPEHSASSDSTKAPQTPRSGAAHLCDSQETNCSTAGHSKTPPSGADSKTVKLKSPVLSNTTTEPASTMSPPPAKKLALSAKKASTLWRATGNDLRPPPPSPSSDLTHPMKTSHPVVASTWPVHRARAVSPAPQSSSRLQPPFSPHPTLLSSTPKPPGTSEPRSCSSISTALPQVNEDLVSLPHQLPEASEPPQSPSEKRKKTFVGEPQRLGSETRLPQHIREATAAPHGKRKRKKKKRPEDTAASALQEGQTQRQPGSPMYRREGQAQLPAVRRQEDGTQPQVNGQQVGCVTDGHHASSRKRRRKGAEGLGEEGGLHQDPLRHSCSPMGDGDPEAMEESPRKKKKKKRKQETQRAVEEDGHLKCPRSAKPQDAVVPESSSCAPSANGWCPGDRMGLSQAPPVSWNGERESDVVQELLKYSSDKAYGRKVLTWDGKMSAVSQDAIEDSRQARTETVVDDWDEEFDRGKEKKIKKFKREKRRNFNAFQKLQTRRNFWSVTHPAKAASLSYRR
Procedure, shortened: as §1

USP38 = molecular target: T2, USP38 (UniProt Q8NB14)
T2 sequence (whole entry): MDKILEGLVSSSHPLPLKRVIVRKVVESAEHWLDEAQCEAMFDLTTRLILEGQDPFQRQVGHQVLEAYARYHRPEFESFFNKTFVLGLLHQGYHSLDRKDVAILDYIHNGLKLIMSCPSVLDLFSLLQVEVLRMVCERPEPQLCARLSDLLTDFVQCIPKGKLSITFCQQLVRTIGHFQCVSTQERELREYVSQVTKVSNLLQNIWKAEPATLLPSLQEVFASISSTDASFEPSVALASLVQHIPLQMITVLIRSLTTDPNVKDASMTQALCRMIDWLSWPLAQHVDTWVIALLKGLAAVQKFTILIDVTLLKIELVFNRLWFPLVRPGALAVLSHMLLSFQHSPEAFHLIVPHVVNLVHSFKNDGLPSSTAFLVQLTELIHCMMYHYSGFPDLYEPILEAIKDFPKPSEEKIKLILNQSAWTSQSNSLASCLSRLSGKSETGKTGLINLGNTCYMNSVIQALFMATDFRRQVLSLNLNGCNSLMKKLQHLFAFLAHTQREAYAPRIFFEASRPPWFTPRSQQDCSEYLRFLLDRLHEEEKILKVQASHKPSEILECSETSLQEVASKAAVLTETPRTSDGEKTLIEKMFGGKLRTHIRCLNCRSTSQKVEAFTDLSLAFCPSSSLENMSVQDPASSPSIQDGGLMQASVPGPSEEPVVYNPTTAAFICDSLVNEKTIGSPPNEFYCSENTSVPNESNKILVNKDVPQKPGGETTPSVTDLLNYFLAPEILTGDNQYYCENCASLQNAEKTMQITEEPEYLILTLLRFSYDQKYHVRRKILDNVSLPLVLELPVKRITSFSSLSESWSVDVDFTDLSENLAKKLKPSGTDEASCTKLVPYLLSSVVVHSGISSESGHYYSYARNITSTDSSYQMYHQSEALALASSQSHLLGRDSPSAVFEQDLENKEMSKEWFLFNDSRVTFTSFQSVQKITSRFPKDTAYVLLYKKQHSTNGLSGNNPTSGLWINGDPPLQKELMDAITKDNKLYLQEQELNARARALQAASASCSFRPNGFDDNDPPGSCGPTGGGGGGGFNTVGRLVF
Procedure, shortened: as §1

USP39 = molecular target: T3, USP39 (UniProt Q53GS9)
T3 sequence (whole entry): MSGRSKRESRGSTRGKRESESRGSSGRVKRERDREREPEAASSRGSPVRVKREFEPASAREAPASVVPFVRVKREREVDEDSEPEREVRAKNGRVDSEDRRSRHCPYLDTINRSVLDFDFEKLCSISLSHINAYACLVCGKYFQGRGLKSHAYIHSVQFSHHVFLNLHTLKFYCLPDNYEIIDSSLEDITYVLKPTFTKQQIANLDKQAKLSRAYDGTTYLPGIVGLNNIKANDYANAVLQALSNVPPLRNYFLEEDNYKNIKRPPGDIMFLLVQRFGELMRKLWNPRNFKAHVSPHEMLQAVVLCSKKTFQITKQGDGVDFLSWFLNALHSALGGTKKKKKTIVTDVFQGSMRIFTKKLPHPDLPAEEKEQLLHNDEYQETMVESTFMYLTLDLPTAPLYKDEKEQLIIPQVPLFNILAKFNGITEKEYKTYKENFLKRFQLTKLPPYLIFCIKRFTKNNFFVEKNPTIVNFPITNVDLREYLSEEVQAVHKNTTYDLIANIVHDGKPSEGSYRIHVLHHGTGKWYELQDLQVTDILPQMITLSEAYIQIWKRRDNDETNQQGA
Procedure, shortened: as §1

USP4 = molecular target: T4, USP4 (UniProt Q13107)
T4 sequence (whole entry): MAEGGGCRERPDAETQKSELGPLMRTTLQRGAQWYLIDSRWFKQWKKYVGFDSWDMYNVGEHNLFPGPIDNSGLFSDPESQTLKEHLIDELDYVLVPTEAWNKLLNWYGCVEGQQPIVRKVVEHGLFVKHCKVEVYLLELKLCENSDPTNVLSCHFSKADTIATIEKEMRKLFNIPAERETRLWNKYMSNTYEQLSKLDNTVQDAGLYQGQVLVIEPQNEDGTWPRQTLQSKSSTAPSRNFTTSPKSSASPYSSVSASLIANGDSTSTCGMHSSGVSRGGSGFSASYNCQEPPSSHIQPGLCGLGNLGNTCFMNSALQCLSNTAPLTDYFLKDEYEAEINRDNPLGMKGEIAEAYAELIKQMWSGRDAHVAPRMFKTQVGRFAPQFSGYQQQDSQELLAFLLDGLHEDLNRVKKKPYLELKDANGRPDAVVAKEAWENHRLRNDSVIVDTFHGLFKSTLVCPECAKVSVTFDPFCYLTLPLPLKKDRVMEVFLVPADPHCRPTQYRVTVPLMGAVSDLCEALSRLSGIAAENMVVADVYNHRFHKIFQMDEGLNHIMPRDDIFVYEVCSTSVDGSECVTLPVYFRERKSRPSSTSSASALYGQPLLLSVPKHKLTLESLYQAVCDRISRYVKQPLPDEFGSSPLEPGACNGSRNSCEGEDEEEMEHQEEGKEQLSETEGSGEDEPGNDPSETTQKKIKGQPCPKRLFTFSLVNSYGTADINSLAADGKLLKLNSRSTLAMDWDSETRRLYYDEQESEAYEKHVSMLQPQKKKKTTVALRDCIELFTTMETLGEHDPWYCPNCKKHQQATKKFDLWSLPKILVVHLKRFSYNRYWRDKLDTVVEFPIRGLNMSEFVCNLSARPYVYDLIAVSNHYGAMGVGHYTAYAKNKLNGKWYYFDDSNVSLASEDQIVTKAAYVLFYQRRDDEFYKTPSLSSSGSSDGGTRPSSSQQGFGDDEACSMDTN
Procedure, shortened: as §1

Measured: log2 ratio of Biotin-Ahx-Ub-VS probe labelling

Sequence of USP34 (Q70CQ2 whole entry, the tested form may be a part): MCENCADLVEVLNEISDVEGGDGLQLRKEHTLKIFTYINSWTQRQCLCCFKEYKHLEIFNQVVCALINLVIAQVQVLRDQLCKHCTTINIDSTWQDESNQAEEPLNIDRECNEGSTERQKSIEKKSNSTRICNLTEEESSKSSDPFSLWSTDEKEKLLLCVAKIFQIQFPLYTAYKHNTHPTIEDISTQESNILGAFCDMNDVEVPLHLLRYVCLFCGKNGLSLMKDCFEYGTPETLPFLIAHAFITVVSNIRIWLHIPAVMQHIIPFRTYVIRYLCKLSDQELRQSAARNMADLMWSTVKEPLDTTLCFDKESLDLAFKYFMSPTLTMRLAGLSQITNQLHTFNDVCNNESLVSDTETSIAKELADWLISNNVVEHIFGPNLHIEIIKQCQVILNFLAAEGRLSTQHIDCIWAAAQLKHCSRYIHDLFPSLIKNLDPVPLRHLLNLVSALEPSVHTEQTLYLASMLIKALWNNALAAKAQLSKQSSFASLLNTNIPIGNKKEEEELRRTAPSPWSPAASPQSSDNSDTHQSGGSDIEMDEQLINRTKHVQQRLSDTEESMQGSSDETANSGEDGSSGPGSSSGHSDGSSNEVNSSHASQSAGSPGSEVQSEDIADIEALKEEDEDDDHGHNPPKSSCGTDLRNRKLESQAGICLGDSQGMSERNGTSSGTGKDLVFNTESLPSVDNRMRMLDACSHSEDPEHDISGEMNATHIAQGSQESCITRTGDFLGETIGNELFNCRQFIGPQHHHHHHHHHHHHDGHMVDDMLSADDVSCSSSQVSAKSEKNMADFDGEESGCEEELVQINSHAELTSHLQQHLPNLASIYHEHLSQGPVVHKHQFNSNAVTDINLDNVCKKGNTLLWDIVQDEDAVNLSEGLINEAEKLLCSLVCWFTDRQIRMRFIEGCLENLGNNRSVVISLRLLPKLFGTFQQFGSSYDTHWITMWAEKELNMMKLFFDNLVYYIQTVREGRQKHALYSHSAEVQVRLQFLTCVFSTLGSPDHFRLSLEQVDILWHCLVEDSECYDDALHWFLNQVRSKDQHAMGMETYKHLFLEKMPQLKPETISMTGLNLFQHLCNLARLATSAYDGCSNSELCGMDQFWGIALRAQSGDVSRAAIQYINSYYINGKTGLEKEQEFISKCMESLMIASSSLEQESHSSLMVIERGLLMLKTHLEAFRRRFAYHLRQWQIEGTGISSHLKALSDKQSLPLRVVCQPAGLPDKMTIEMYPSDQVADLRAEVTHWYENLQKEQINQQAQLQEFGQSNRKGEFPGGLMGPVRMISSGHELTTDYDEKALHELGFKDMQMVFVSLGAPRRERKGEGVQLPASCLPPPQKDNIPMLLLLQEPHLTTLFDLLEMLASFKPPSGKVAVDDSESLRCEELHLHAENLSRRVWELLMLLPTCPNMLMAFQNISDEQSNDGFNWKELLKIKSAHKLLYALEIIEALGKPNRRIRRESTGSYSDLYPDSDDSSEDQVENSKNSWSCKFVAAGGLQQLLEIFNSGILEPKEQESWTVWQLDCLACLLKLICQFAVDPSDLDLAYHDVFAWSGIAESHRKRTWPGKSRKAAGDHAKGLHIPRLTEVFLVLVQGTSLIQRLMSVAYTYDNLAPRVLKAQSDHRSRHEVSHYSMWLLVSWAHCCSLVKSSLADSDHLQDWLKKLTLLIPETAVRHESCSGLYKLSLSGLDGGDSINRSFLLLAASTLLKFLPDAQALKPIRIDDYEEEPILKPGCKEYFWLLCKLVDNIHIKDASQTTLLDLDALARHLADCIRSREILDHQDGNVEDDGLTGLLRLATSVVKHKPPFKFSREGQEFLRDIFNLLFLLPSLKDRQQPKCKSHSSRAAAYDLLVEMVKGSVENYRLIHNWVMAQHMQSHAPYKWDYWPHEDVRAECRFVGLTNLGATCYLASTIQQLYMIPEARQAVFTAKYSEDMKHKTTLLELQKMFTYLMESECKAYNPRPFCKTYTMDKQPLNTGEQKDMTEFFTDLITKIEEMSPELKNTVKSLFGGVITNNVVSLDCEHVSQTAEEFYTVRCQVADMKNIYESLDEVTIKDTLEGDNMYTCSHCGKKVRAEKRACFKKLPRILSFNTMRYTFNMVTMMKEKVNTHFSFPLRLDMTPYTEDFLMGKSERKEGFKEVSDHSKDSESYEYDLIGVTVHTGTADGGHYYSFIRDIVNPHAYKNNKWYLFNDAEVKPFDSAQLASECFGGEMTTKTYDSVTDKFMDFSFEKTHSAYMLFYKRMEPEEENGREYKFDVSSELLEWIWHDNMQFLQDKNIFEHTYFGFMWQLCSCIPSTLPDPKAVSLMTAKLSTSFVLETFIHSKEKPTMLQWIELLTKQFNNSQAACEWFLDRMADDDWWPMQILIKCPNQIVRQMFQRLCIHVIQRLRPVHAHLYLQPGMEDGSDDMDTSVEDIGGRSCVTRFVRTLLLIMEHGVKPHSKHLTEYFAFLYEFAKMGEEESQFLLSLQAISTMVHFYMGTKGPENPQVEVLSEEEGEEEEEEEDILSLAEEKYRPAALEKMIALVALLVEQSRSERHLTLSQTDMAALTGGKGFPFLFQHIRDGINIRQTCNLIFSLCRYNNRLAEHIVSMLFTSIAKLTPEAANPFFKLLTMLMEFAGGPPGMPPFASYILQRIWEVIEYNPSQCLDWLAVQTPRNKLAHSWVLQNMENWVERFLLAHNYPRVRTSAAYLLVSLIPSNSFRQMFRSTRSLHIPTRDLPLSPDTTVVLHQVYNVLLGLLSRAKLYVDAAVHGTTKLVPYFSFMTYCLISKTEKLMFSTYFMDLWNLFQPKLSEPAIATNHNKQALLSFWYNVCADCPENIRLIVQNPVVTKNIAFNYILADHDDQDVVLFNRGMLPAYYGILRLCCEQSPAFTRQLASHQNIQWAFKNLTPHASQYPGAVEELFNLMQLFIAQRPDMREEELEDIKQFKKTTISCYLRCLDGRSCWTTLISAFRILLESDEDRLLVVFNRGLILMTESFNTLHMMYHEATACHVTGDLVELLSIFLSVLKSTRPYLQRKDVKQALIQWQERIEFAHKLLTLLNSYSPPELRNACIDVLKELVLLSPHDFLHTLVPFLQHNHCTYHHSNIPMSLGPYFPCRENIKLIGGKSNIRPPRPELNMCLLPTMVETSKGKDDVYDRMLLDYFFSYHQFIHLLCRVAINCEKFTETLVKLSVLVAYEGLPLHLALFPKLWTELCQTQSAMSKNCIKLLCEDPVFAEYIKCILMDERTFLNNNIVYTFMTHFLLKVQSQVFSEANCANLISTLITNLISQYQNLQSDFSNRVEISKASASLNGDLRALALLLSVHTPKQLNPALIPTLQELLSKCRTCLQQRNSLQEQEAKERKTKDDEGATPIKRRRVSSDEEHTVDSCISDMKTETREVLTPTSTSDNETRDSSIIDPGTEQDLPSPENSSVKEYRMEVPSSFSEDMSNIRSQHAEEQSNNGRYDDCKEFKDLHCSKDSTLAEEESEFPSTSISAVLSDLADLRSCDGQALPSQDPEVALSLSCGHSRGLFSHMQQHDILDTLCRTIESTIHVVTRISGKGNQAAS

C[C@H]1CN(C(=O)CCl)CCN1C(=O)c1cnn(C)c1.Cl
inactive: USP34 -0.052 | USP36 -0.171 | USP38 -0.0453 | USP39 0.0473 | USP4 -0.115
